This is one part of a sample in which hits are shown more often than they occur.
Giardia FBPA inh: qHTS Assay for Inhibitors of Fructose-1,6-bisphosphate Aldolase from Giardia Lamblia. A8B2U2. purified Giardia FBPA. Potency, µM (titrated, usually from 59.6 µM), for inactives: at the top dose activity, negative = inhibition, actives largely listed as inhibitors. 0.71% of 290,000 active; further: potency means the concentration at half of the fitted maximal effect; on the % scale 0 is the no-effect control and ±100 the full control effect; nearly all actives have a fitted effect of over 55% in size
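Giardia FBPA (40 nM reagent) was preincubated 10 min at RT with compound (up to 57.5 uM final), then substrate plus GAPDH/TPI/NAD/arsenate coupling system with diaphorase/resazurin was added; resorufin fluorescence (525/598 nm) was read after 20 min.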
LmPK inh: qHTS Assay for Inhibitors of Leishmania Mexicana Pyruvate Kinase (LmPK) | 0.37% of 290,000 active | Q27686 | Potency, µM (doses to about 57.5 µM), without a hit: at the top dose activity change, negative = inhibition, hits mostly inhibitors | AID 1721, 2009 | purified LmPK, Kinase-Glo ATP luminescence, 1 h; further: potency means the concentration at half of the fitted maximal effect; on the % scale 0 is the no-effect control and ±100 the full control effect
Target sequence (Q27686 whole entry, looked up): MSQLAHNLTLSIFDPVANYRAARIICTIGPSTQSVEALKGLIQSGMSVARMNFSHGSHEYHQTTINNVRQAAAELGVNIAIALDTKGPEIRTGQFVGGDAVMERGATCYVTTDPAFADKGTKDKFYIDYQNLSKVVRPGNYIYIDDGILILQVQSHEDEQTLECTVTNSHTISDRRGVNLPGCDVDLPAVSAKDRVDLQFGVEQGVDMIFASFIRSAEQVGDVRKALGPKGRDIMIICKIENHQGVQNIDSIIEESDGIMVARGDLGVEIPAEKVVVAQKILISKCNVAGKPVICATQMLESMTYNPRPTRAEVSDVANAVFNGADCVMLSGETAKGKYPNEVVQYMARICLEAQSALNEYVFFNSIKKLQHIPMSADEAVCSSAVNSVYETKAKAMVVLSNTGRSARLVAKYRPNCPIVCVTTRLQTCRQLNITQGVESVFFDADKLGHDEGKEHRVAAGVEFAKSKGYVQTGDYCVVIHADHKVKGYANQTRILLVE
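Pyruvate kinase activity monitored as ATP production (luciferase luminescence). Conditions: 0.1 nM enzyme, 0.5 mM PEP, 0.1 mM ADP, 1 h, RT; normalized against uninhibited and no-enzyme wells.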
TbPYK inhibitor: qHTS of Trypanosoma Brucei Inhibitors; pyruvate kinase (Trypanosoma brucei), Q57TT1; TbPYK enzyme, Kinase-Glo Plus ATP luminescence, 45 min; Potency, µM (top dose mostly 76.8 µM), for inactives: at the top dose activity, negative = inhibition, actives largely listed as inhibitors; 0.12% of 410,000 active; further: potency means the concentration at half of the fitted maximal effect; on the % scale 0 is the no-effect control and ±100 the full control effect; nearly all actives have a fitted effect of over 50% in size
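Glycolytic pyruvate kinase of T. brucei was incubated with substrate, test compound and 130 uM ADP for 45 minutes at room temperature. Luminescent Kinase-Glo Plus signal was measured after 10 minutes.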
Shiga inhibitor: A qHTS for Small Molecule Inhibitors of Shiga Toxin | Vero cells, Shiga toxin protein synthesis inhibition reporter | inhibition, % at 38.7 µM | 9.2% of 290,000 active | AID 2315, 2010; in the data active means inhibition mostly above about 28%, no sharp cut-off; inactive means mostly below about 43%; further: 0% is about no effect
CHX counter: Cycloheximide Counterscreen for Small Molecule Inhibitors of Shiga Toxin; 12% of 300,000 active; cell reporter, cycloheximide protein synthesis inhibition counterscreen; max response, %; AID 2314, 2010; in the data active means max response mostly above about 13%, no sharp cut-off; inactive means mostly below about 14%; further: read at 38.3 µM for the half of the compounds with a filed dose; 0% is about no effect
RE007 growth inh: qHTS Assay for Inhibitors of the HIV-1 protein Vpr | S. pombe RE007 Vpr strain, BacTiter-Glo ATP luminescence, 24 h | Potency, µM (top dose mostly 92.2 µM), for inactives: top-dose activity change, negative = less growth, usual class: inhibitors | 0.21% of 360,000 active | AID 651644, 2012; active means well fitted falling curve with a large enough effect; inconclusive means small, poorly fitted or top-dose-only effect; inactive means no such curve, though single readings can be large or run the other way; further: potency means the concentration at half of the fitted maximal effect; on the % scale 0 is the no-effect control and ±100 the full control effect; nearly all actives have a fitted effect of over 50% in size
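Fission yeast RE007 carrying one integrated HIV-1 vpr copy, seeded at OD 0.01 in PMG+AL medium with 23 nL pinned compound. Grown 24 h at 30 degrees; viability read by BacTiter-Glo luminescence after 5 min.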
An asterisk follows results filed as active; ? = inconclusive; . = no result given; + = active, no number; [ ] = another dose, or the depositor's remark. Unless noted, the call rests on the fitted dose curve; in most records, active means well fitted curve in the direction sought with a large enough effect; inconclusive means small, poorly fitted or top-dose-only effect, or another doubt; inactive means no such curve, though single readings can be large; an effect the other way counts as inactive or inconclusive.

SMILES	Giardia FBPA inh	LmPK inh	TbPYK inhibitor	Shiga inhibitor	CHX counter	RE007 growth inh
Cc1ccccc1C(=O)N=c1sccn1C	1%	3%	-1%	46	13*	8%
CN(C)S(=O)(=O)c1ccc(NC(=O)COc2cccc3c2OC(C)(C)C3)cc1	.	.	0%	.	.	0%
CCC1=[N+](CC(=O)c2ccc(C)cc2)CCn2cccc21	-5%	0%	-6%	48	24*	-16%
O=C(NCC1CCCN(C(=O)c2cscn2)C1)c1ccccc1Cl (configuration not stated)	2%	-6%	-4%	30*	25*	5%
Nc1ncnc(Nc2ccccc2Cl)n1	-1%	-4%	-12%	4	17*	-2%
CNC(=O)c1c(NC(=O)c2ccco2)sc2c1CCCC2	.	-4%	-1%	32	29*	-11%
O=C(O)c1ccc(/C=N/N2CCN(Cc3ccc(Cl)cc3)CC2)cc1	13%	0%	-10%	3	-3	7%
Cc1cccc(NC(=O)/C(C#N)=C/c2ccccc2O)n1	3%	-7%	4%	78*	40*	-4%
CCC(=O)N1CCc2cc(CNC(=O)Cc3ccc(OC)c(OC)c3)ccc21	.	.	-9%	.	.	.
CCOCCCNC(=O)c1ccc(OC(C)=O)cc1	6%	-6%	-1%	-7	1	-9%
O=C(c1c(F)cccc1F)N1CCCC(c2nc(-c3ccc(F)cc3)no2)C1 (configuration not stated)	14%	4%	-1%	.	24*	1%
COc1ccc(NC(=O)Cn2c(=O)n(CCCC(=O)NCCc3ccc(C)cc3)c(=O)c3ccccc32)cc1Cl	.	.	1%	.	.	.
O=c1[nH]c(SCCc2ccccc2)nc2c1CCC2	.	.	1%	.	.	4%
CS(=O)(=O)c1ccc2nc(NC(=O)c3ccccc3Br)sc2c1	-14%	-5%	-3%	70*	37*	1%
COc1ccc(S(=O)(=O)NCc2ccc3c(c2)CCN3C(=O)c2ccc(C)cc2)cc1Cl	.	.	3%	.	.	.
Cc1cccc(N(C)C(=S)Oc2ccc3ccccc3c2)c1	-23%	3%	1%	49*	28*	19%
CC1S/C(=N/N=C/c2ccco2)N(Cc2ccccc2)C1=O (configuration not stated)	-15%	0%	-3%	99*	35*	-13%
COc1ccc(N(Cc2cccs2)C(=O)Nc2ccccc2)cc1	.	.	-4%	.	.	.
Clc1ccccc1Nc1ncnc(-n2cccc2)n1	-4%	-11%	0%	131*	62*	-7%
CS(=O)(=O)Nc1ccc(-c2cn3c(n2)SCC3)cc1	-16%	4%	-17%	33	15	4%
Cc1ccc(CNC(=O)CCCCCn2c(=O)c3sccc3n(CC(=O)C(C)(C)C)c2=O)cc1	.	.	0%	.	.	.
N#Cc1ccccc1NC(=O)COc1ccc2c(c1)OCO2	4%	0%	0%	93*	47*	-29%
COc1cc(-c2noc(C)c2C(=O)NCCCN2CCOCC2)cc(OC)c1OC	.	.	-3%	.	.	0%
Cc1cc(C)c2c3c(sc2n1)C1(CCSCC1)C(C#N)=C(N)O3	1%	4%	0%	29*	18	14%
COc1ccc(NC(=O)C2CCN(C(=O)Nc3ccccc3)CC2)cc1S(=O)(=O)N(C)C	.	.	0%	.	.	-22%
SMILES	Giardia FBPA inh	LmPK inh	TbPYK inhibitor	Shiga inhibitor	CHX counter	RE007 growth inh
CCC(=O)Nc1ccc(N2CCN(CC)CC2)c(Cl)c1	.	4%	2%	-14	12	-7%
Cc1cc(NC(=O)C(=O)c2c(C)[nH]c3ccccc23)no1	9%	2%	3%	39	9	11%
O=C(O)c1ccc(N/N=C/c2cccc3nccnc23)cc1	-3%	-9%	-3%	45*	27*	4%
CCC(=O)N1CCc2cc(Br)cc(S(=O)(=O)N3CCC(C(=O)Nc4ccccc4F)CC3)c21	.	.	3%	.	.	.
O=C(COC(=O)CNC(=O)c1ccccc1F)Nc1cccnc1Cl	6%	4%	-9%	-7	-1	17%
COc1ccc(C(=O)OCCc2ccc(O)cc2)cc1	-3%	1%	7%	50*	38*	9%
CC(=O)Nc1ccc(C(=O)N/N=C/C2CC3C=CC2C3)cc1 (configuration not stated)	-5%	0%	-6%	-2	12	-3%
CC(=O)c1c(C)[nH]c(C(=O)Nc2cccc(S(=O)(=O)N(C)C)c2)c1C	-6%	5%	1%	50	31*	-2%
CC=CC1=C(C(=O)O)N2C(=O)[C@H](NC(=O)[C@H](N)c3ccc(O)cc3)[C@@H]2SC1	?	.	2%	-10	-3	.
CN(CCC#N)C(=O)COC(=O)c1cccnc1Nc1ccccc1F	4%	-23%	-11%	21	16*	-11%
CC(C)CNC(=O)c1cc(-c2ccco2)on1	-1%	-9%	-1%	+	35*	5%
O=C(CSc1nnc(-c2ccc(Cl)cc2)o1)c1ccc([N+](=O)[O-])cc1	.	.	4%	.	.	.
Cc1cccc(OCc2ccc(-c3nc(C#N)c(NCCN(C)C)o3)o2)c1	.	.	18%	.	.	.
CCOC(=O)Cc1ccc(NC(=O)NCc2cccn2Cc2ccccc2)cc1	.	.	4%	.	.	.
CCc1nc(Nc2ccc(N3CCN(C(C)=O)CC3)cc2)c2oc3ccccc3c2n1	-10%	-1%	-9%	-4	18*	-5%
CCc1nc(-c2ccc(-c3ccc(OC)cc3)nc2OC)no1	0%	5%	1%	+	40*	-26%
Oc1c(C(c2ccccc2)N2CCOCC2)sc2nc(-c3ccco3)nn12 (configuration not stated)	.	.	-5%	.	.	.
CC(C)(C)c1ccc(OCC(=O)N/N=C/c2ccc(N3CCOCC3)cc2)cc1	-1%	0%	-13%	13	1	.
CCOC(=O)C(C)Sc1nnc(-c2c[nH]c3ccccc23)n1C (configuration not stated)	0%	-1%	-1%	10	11	-2%
COc1ccc(-c2cc(-c3ccc(C)cc3)n[nH]2)c(O)c1	10%	-3%	-5%	94*	44*	.
CCSc1nsc(NC(=O)Nc2cccc(F)c2)n1	2%	4%	4%	.	39*	-15%
Cc1ccc(-n2c(-c3ccncc3)n[nH]c2=S)c(C)c1	-28%	-11%	7.1µM*	-26	-3	1%

Source: PubChem
